Measured values as given in article PMC5540273 (PLoS ONE, 2017).

Each compound was assayed on p38-delta. Conditions: concentration: 1 μM, replicates: in singlicate; n = 1.
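Note: KINOMEscan kinase panel screen.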

| Structure (SMILES) | %Inh |
| --- | --- |
| O=C(O)C(F)(F)F.O=C(O)C(F)(F)F.O=c1[nH]ccc2nc(N[C@@H]3CCCNC3)nc(Nc3ccc(S(=O)(=O)N4CCOCC4)cc3)c12 [GSK2177277] | 57% |
| COC(=O)Nc1nc2ccc(Oc3ccc(NC(=O)Nc4cc(C(F)(F)F)ccc4F)cc3)cc2n1C.Cl [GW692089] | 0% |
| Fc1ccc(-c2ncn(C3CCNCC3)c2-c2ccnc(Oc3ccc(-c4ccccc4)cc3)n2)cc1 [SB-245391] | 0% |
| O=C(Nc1n[nH]c2nc(-c3ccc(O)cc3)ccc12)C1CC1 [SB-710363] | 0% |
| c1ccc(-c2n[nH]cc2Nc2ccnc3ccccc23)nc1 [GW694077] | 0% |
| O=C(Nc1cccc(-c2nn3ccccc3c2-c2ccnc(Nc3cccc(F)c3)n2)c1)c1c(F)ccc(F)c1Cl [GSK357952] | 36% |
| Nc1ncc(-c2ccc3nccc(-c4ccncc4)c3c2)cc1S(=O)(=O)N1CCOCC1 [GSK1627798] | 0% |
| COc1ccc(Nc2nccc(NCCNC(=O)c3cc4ccccc4s3)n2)cc1 [GSK1379896] | 11% |
| CN(c1ccc(NC(=O)Nc2cc(C(F)(F)F)ccc2F)cc1)c1ccnc(Nc2ccc(S(N)(=O)=O)cc2)n1 [GW809893] | 91.7% |
| COc1ccc(CNC(=O)NC2CCN(c3ccnc(Nc4ccc(F)cc4)n3)CC2)cc1 [GSK1379788] | 29% |
| Cc1ccc(S(=O)(=O)Nc2ccc(Nc3nccc(Nc4cccc5[nH]ncc45)n3)cc2)cc1 [GSK581271] | 46% |
| COc1cccc(NC(=O)NC2CCN(c3ccnc(Nc4cc(OC)c(OC)c(OC)c4)n3)C2)c1 (centres unmarked) [GSK1379763] | 8% |
| CC(C)c1nc(-c2cccc(NS(=O)(=O)c3c(F)cccc3F)c2F)c(-c2ccnc(Nc3ccc(N4CCOCC4)nc3)n2)s1 [GSK2008607] | 0% |
| CN1CCN(CCCNc2nccc(-c3c(-c4ccc(F)cc4)nn4cc(C(F)(F)F)ccc34)n2)CC1 [GW621581] | 12% |
| CCn1c(-c2nonc2N)nc2c(C#CC(C)(C)O)nc(OC[C@H](N)c3ccccc3)cc21 [GSK943949] | 0% |
| Cl.c1ccc(-c2ccc3c(Nc4ccc5[nH]ncc5c4)ccnc3c2)nc1 [GW440137] | 38% |

| Structure (SMILES) | %Inh |
| --- | --- |
| COc1cccc(-c2ccc3c(NC(=O)C4CC4)n[nH]c3n2)c1 [SB-710903] | 40% |
| CCCCc1nn2ncccc2c1-c1ccnc(Nc2ccc(N3CCN(C)CC3)cc2)n1 [GW684941] | 21% |
| CC(C)(C)c1ccc2nccc(Nc3cccc(O)c3)c2c1 [GW856795] | 12% |
| COc1cc(Nc2nccc(-c3c(-c4cccc(NC(=O)c5c(F)cccc5F)c4)nn4ccccc34)n2)cc(OC)c1OC [GSK323521] | 43% |
| COc1cccc(C(=O)Nc2cccc(Oc3ccc4nc(NC(=O)C5CC5)cn4n3)c2)c1 | 32% |
| CCc1ccc(-c2ccc3c(c2)-c2c(cnn2C)S(=O)(=O)N3C)cc1 | 23% |
| Cn1cc(-c2ccc3c(c2)CCN3C(=O)Cc2cccc(F)c2)c2c(N)ncnc21 [GSK2603358] | 52% |
| COc1cc2c(cc1OCCN1CCNCC1)ncc1c3ccc(C#N)cc3[nH]c21 | 0% |
| COc1cc(Nc2ncc3c(C)nc(-c4cc5ccccc5[nH]4)n3n2)cc(OC)c1OC [GW869516] | 0% |
| CC(=O)Nc1nc2cnc(Nc3cc(NC(=O)c4cccc(C5(C#N)CC5)c4Cl)ccc3C)nc2s1 | 17% |
| CCn1c(-c2nonc2N)nc2c(C#CC(C)(C)O)ncc(OCCCCN)c21.O=C(O)C(F)(F)F.O=C(O)C(F)(F)F [GSK507274] | 27% |
| Oc1cc(Nc2ccnc3cc(I)ccc23)ccc1F [GW552771] | 27% |
| Nc1n[nH]c2cnc(-c3ccccc3)cc12 [SB-642124] | 28% |
| C[C@@H]1CC[C@@H](C(=O)Nc2ccccc2)CN1c1cc(-c2ccc3c(N)n[nH]c3c2)nc(N)n1 [GSK2286062] | 13% |
| Cc1ccc(C(=O)N2CC[C@@H](O)C2)cc1-n1c(C)cc(OCc2ccc(F)cc2F)c(Br)c1=O | 7% |
| Nc1ncc(-c2cccnc2)c2scc(-c3ccc4c(c3)CCN4C(=O)Cc3ccccc3)c12 [GSK683281] | 71% |
